These results are taken from ChEMBL document CHEMBL1961873, “Compounds: GSK PKIS; Assays: Nanosyn kinase panel” (2012).

Assay [1] has as its target Serine/threonine-protein kinase pim-2 (Homo sapiens) (UniProt Q9P1W9). The settings on record: at 1 µM.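 Also: each value is a mean of the inhibition measurements against the kinase.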
The target in assay [2] is Serine/threonine-protein kinase pim-3 (Homo sapiens) (UniProt Q86V86). The note with it: at 0.1 µM.
Assay [3] has the same target. The note with it: at 1 µM.
Assay [4] has as its target T1, MAP kinase-activated protein kinase 5 (Homo sapiens) (UniProt Q8IW41).
T1 sequence (whole entry): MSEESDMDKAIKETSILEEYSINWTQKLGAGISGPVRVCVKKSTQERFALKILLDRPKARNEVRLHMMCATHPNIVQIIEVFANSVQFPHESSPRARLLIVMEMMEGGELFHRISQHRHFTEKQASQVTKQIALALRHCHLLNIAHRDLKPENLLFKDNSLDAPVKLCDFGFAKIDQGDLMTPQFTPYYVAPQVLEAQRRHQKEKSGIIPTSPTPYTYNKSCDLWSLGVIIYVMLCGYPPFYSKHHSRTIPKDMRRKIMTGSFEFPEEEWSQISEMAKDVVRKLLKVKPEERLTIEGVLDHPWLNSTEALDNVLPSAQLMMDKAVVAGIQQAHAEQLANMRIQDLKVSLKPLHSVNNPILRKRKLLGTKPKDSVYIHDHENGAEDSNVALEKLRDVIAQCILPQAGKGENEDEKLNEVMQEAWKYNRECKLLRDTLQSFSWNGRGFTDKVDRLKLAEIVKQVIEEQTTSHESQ
The settings on record: at 0.1 µM.

Assay [5] concerns the target T1, MAP kinase-activated protein kinase 5 (Homo sapiens). The settings on record: at 1 µM.
Assay [6] concerns the target Serine/threonine-protein kinase SIK1 (Homo sapiens) (UniProt P57059). The settings on record: at 0.1 µM.
Assay [7] has the same target. The note with it: at 1 µM.
The target in assay [8] is Serine/threonine-protein kinase SIK2 (Homo sapiens) (UniProt Q9H0K1). The settings on record: at 0.1 µM.
Assay [9] has the same target. The settings on record: at 1 µM.
Assay [10] deals with T2, Serine/threonine-protein kinase TBK1 (Homo sapiens) (UniProt Q9UHD2).
T2 sequence (whole entry): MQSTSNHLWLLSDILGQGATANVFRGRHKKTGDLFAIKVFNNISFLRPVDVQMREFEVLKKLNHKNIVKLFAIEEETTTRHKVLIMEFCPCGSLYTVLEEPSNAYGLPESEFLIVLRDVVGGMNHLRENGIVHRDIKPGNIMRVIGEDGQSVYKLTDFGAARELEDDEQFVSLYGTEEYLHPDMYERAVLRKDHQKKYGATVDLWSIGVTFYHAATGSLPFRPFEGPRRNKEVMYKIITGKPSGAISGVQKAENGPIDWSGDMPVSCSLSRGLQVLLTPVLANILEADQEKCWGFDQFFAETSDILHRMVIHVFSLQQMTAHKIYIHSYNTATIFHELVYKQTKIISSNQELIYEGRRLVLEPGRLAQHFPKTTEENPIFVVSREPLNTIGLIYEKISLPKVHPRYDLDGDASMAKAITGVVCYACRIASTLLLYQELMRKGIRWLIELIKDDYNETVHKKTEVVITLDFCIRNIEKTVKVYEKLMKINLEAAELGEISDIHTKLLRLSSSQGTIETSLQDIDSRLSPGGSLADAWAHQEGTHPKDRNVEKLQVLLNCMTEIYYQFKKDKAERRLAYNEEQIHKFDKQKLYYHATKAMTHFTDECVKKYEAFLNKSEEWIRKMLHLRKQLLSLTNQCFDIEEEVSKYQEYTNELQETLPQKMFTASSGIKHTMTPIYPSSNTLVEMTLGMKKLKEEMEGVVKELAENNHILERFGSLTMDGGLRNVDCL
The settings on record: at 0.1 µM.

For assay [11], the target named is T2, Serine/threonine-protein kinase TBK1 (Homo sapiens). The note with it: at 1 µM.
Assay [12] addresses T3, Testis-specific serine/threonine-protein kinase 1 (Homo sapiens) (UniProt Q9BXA7).
T3 sequence (whole entry): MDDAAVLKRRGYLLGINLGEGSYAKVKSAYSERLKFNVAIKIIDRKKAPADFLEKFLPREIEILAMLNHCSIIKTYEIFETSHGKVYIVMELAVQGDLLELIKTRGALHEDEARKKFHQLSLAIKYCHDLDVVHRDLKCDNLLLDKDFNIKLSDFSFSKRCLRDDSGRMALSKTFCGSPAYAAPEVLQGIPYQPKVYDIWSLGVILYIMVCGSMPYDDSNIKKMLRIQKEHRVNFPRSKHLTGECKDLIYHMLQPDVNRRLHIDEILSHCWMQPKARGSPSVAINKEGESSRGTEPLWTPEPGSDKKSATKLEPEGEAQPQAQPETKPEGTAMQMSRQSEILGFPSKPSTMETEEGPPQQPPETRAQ
The note with it: at 0.1 µM.

Assay [13] concerns the target T3, Testis-specific serine/threonine-protein kinase 1 (Homo sapiens). The note with it: at 1 µM.
Assay [14] deals with T4, Testis-specific serine/threonine-protein kinase 2 (Homo sapiens) (UniProt Q96PF2).
T4 sequence (whole entry): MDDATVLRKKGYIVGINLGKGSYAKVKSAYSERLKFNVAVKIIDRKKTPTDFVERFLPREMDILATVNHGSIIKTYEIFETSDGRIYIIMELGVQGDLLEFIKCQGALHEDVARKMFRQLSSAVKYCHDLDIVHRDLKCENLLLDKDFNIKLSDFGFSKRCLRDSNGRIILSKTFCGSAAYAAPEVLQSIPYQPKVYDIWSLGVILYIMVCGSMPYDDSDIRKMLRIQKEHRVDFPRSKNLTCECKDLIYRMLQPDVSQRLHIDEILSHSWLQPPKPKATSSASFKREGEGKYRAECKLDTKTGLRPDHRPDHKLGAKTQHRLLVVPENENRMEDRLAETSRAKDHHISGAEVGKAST
The settings on record: at 0.1 µM.

The target of assay [15] is T4, Testis-specific serine/threonine-protein kinase 2 (Homo sapiens). The note with it: at 1 µM.
The target in assay [16] is Casein kinase I isoform alpha (Homo sapiens) (UniProt P48729). The note with it: at 0.1 µM.
Assay [17] shares this target. The settings on record: at 1 µM.
Assay [18] has as its target Casein kinase I isoform gamma-1 (Homo sapiens) (UniProt Q9HCP0). The settings on record: at 0.1 µM.
Assay [19] has the same target. The settings on record: at 1 µM.
Assay [20] deals with Casein kinase I isoform gamma-2 (Homo sapiens) (UniProt P78368). The note with it: at 0.1 µM.

Broadly, the inhibition is the change of the read-out against control, counted positive when it falls.

Casein kinase I isoform alpha (Homo sapiens), sequence (P48729 2-337 limits assumed): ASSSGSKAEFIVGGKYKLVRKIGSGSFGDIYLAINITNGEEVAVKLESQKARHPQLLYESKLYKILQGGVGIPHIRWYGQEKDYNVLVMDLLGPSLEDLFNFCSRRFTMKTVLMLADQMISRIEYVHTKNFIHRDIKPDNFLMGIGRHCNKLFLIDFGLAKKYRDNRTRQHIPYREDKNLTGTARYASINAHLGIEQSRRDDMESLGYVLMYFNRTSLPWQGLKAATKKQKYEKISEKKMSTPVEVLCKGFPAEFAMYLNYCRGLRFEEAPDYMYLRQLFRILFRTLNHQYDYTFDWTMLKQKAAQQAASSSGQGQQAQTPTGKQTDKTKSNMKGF
Serine/threonine-protein kinase pim-2 (Homo sapiens), sequence (Q9P1W9 whole entry, looked up): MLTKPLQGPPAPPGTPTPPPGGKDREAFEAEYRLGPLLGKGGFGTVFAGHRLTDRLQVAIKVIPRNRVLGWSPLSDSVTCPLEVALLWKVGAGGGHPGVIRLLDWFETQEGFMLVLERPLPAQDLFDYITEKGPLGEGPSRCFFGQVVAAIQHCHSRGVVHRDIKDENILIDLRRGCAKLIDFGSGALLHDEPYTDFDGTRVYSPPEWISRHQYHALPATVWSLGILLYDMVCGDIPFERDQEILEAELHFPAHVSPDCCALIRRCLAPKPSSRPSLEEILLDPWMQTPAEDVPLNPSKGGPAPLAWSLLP
Serine/threonine-protein kinase SIK2 (Homo sapiens), sequence (Q9H0K1 whole entry, looked up): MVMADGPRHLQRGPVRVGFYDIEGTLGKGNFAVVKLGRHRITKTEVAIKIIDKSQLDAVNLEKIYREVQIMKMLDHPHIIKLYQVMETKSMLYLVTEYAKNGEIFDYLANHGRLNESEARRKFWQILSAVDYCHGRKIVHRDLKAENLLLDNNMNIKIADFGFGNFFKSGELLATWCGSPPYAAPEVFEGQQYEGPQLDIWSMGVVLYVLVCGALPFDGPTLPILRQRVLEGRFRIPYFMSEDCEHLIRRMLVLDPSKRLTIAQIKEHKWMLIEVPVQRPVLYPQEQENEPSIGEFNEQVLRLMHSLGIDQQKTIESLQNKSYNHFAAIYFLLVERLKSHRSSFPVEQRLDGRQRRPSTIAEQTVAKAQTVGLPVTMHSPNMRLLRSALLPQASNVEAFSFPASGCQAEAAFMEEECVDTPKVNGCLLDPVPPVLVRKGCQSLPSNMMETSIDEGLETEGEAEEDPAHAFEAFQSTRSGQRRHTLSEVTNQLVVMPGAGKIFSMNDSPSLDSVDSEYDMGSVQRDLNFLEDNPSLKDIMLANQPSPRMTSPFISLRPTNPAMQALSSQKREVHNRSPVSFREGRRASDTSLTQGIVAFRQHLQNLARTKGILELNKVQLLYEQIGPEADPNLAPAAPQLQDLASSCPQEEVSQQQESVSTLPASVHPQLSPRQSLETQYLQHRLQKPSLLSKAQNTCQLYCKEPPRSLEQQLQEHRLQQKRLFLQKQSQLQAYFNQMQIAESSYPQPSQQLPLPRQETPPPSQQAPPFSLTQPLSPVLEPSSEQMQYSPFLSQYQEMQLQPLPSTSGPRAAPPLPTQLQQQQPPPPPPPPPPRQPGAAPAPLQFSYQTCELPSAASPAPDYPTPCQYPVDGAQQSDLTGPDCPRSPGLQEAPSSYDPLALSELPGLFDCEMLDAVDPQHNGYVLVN
Casein kinase I isoform gamma-2 (Homo sapiens), sequence (P78368 whole entry, looked up, canonical isoform): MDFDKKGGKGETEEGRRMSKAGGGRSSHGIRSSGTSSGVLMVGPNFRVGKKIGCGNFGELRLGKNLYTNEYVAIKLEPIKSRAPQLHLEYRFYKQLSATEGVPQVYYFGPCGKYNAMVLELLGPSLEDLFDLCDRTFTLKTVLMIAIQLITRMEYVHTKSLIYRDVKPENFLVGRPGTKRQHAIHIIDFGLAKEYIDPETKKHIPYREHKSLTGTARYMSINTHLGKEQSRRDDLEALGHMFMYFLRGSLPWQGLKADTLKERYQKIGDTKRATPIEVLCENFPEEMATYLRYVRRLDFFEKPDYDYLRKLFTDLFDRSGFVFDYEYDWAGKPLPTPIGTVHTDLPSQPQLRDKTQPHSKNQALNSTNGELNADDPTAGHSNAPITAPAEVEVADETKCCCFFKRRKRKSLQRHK
Serine/threonine-protein kinase SIK1 (Homo sapiens), sequence (P57059 whole entry): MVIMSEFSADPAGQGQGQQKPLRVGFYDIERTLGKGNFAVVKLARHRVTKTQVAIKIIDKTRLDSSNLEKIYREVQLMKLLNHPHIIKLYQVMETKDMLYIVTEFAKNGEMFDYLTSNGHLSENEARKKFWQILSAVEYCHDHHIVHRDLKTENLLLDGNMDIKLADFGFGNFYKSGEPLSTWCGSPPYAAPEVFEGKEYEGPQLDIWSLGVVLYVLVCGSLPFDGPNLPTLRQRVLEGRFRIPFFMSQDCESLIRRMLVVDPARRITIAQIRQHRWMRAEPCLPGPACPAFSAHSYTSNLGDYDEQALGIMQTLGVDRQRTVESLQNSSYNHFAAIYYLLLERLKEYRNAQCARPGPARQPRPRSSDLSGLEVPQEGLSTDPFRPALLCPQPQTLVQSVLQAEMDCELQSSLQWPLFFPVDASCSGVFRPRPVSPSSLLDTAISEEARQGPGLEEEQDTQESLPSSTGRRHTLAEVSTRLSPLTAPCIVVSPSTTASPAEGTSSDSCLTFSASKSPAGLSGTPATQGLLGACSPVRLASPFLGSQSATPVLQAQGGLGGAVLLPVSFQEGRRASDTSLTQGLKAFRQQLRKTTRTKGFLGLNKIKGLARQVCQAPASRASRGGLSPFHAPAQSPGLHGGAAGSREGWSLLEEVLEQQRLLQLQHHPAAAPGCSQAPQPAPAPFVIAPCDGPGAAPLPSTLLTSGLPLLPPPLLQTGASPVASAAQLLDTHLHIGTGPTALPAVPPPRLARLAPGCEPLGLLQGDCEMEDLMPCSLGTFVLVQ
Casein kinase I isoform gamma-1 (Homo sapiens), sequence (Q9HCP0 whole entry, looked up, canonical isoform): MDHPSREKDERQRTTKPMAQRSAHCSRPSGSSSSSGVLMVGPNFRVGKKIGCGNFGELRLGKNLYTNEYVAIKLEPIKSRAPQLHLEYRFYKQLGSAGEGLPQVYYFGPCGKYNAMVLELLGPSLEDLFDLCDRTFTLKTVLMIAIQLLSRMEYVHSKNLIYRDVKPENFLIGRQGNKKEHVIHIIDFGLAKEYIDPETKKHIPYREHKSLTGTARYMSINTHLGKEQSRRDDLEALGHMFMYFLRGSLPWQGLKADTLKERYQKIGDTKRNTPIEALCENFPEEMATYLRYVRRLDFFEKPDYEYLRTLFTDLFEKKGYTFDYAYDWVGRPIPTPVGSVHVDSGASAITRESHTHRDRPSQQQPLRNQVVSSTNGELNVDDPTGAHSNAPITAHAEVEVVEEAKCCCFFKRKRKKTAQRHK

As to `c1ccc(Nc2ncc(-c3ccccc3)o2)cc1`, the inhibition in [1] is -0.45%; in [2] it was 0.11%; in assay [3], 2.31%; in assay [4], 2.01%; in assay [5], 1.68%; in [6] it was 3.63%. Besides, the inhibition in [7] amounted to 12.6%; in assay [8], 7.32%; in assay [9], 13.8%; in assay [10] it was 5.72%; in assay [11], 5.74%; in [12] it was 5.73%. Besides, the inhibition in assay [13] amounted to 6.03%; in assay [14], 2.44%; in assay [15] it was 3.66%; in assay [16], 4.02%; in assay [17], 7.73%; in assay [18], 3.94%. Moreover, the inhibition in assay [19] is 5.22%; in assay [20] it was 3.32%.

With `COc1cc2ncn(-c3cc(OCc4ccccc4S(C)(=O)=O)c(C#N)s3)c2cc1OC`, the inhibition in assay [1] was 1.39%; in assay [2], -0.4%; in assay [3], -0.82%; in assay [4], 0.7%; in assay [5], -0.19%; in [6] it was 16.1%. Also, the inhibition in assay [7] was 61%; in assay [8], 21.9%; in assay [9] it was 69.4%; in assay [10], 64.9%; in [11], 83%; in [12], 22.1%. In addition, the inhibition in assay [13] was found to be 69.2%; in assay [14], 0.6%; in assay [15], 4.54%; in assay [16], 3.32%; in [17] it was 3.58%; in assay [18] it was 3.26%. Moreover, the inhibition in assay [19] turned out to be 4.23%; in [20] it was 2.02%.

On to `O=C1Nc2ccc(-c3cccnc3)cc2C1=Cc1cc(Br)c(O)c(Br)c1`, for which the inhibition in [1] is 46.5%; in assay [2] it was 8.54%; in assay [3], 49%; in assay [4], 0.52%; in assay [5] it was 0.45%; in assay [6], 6.08%. The inhibition was 4.86% in assay [7]; -1.13% in assay [8]; -0.16% in assay [9]; 3.66% in assay [10]; 7.51% in assay [11]; 2.68% in assay [12]. In addition, the inhibition in assay [13] is 1.29%; in [14], 0.55%; in [15], -0.14%; in [16], 6.06%; in assay [17], 3.87%; in [18], 4.05%. Also, the inhibition in assay [19] was determined as 4.74%; in [20] it was 2.62%.

On to `Cc1nc(-c2ccccc2)n2nc(NCCCN3CCOCC3)ncc12`, for which the inhibition was 0.05% in [1]; -0.2% in assay [2]; 1.5% in [3]; 0.74% in assay [4]; 0.74% in [5]; 3.53% in [6]. In addition, the inhibition was 5.24% in assay [7]; -0.49% in [8]; 4.81% in assay [9]; 1.18% in assay [10]; 6.52% in assay [11]; 0.26% in assay [12]. Also, the inhibition in assay [13] is 3.44%; in assay [14], 0.32%; in assay [15], 0.77%; in assay [16], 1.74%; in assay [17] it was 8.04%; in assay [18], 2.06%. Moreover, the values for the inhibition in [19] and in assay [20] were 2.66% and 2.09%, respectively.

For `COc1cccc(-n2ncc3c(N/N=C/c4ccc(C)cc4)ncnc32)c1`, the inhibition in assay [1] stood at 0.75%; in [2], 2.2%; in assay [3] it was 8.3%; in assay [4], 1.88%; in assay [5] it was 2.22%; in assay [6] it was 7.95%. The inhibition in assay [7] came out at 12.6%; in [8], 8.99%; in assay [9], 14.7%; in assay [10], 2.64%; in assay [11] it was 5.4%; in assay [12], 5.91%. In addition, the inhibition was 15.2% in [13]; 2.36% in assay [14]; 3.89% in [15]; 3% in [16]; 8.69% in assay [17]; 6.44% in assay [18]. Further, the figures for the inhibition in [19] and in assay [20] were 11.2% and 6.88%, respectively.

For the molecule `CCOc1nccc2c1nc(-c1nonc1N)n2CC`, the inhibition in assay [1] was 1.49%; in assay [2], 3.33%; in assay [3], 5.37%; in assay [4] it was 2.15%; in assay [5] it was 3.99%; in assay [6] it was 4.04%. In addition, the inhibition in [7] worked out at 5.99%; in assay [8], 4.45%; in assay [9] it was 9.31%; in assay [10], 1.76%; in assay [11] it was 6.01%; in [12], 3.94%. For the same molecule, the inhibition was found to be 4.63% in assay [13]; 2.77% in [14]; 4.45% in assay [15]; 3.85% in assay [16]; 2.28% in assay [17]; 2.65% in assay [18]. For the same molecule, the inhibition came out at 1.76% in assay [19] and 1.95% in [20].
